High-throughput results (PubChem)
An excerpt weighted towards active compounds, which were near 7.3% of everything screened.
SMN2 splice up: enhancers of SMN2 splice variant expression; HEK293 SMN2-luciferase splicing reporter, luminescence, 30-36 h; Potency, µM (top dose mostly 46.1 µM), for the others: at the highest dose activity change, positive = activation, actives largely listed as activators; 210,000 tested, 2.8% active; AID 1458; also: % of control where 0% means no effect; nearly all actives have a fitted effect of over 55% in size
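HEK293 cells carry an SMN2 […]–luciferase reporter in which exon 7 inclusion puts luciferase in frame. Cells were plated 10-12 h before compound addition, then incubated 30-36 h at 37C. ONE-Glo luminescence was read; sodium butyrate at 4.5 mM final served as control.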
FLuc counter: inhibits or activates purified firefly luciferase, miR-21 counter-screen; AID 588342; purified FLuc, Km substrates, luminescence inhibition; 360,000 tested, 6.9% active; Potency, µM (titrated, usually from 57.5 µM), for the others: top-dose activity change, negative = inhibition, hits mostly inhibitors; P08659;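 also: plate controls were vehicle for no effect and reference inhibitor for full effect; nearly all actives have a fitted effect of over 55% in size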
Target sequence (P08659 whole entry, looked up): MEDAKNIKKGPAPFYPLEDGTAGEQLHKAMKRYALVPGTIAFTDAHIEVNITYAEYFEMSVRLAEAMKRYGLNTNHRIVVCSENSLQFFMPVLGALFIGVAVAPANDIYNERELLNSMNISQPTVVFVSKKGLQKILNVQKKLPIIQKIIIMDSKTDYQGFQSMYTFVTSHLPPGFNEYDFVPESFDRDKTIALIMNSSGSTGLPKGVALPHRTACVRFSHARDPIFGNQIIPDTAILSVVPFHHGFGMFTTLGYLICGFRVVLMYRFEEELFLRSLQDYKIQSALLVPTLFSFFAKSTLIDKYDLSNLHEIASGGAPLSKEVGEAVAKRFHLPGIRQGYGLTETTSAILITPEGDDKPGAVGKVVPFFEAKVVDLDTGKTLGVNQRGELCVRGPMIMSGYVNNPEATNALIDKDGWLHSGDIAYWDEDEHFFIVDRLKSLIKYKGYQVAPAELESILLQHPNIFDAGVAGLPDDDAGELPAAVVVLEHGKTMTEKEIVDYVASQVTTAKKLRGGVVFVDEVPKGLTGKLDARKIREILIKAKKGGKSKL
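Purified P. pyralis luciferase, 10 nM final, with Km-level 10 uM D-luciferin and 10 uM ATP in 50 mM Tris acetate pH 7.5, 10 mM Mg acetate, 0.01% Tween-20, 0.05% BSA; 6-point qHTS titration about 60 µM downward; luminescence read.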
NPC1 promoter act: NPC1 promoter activation. Potency, µM (series often up to 9.22 µM), without a hit: at the highest dose activation, most hits filed as activators. Huh7 NPC1 promoter luciferase reporter, 24 h. 320,000 tested, 2.4% active. AID 485313; also: % of control where 0% means no effect; nearly all actives have a fitted effect of over 60% in size
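Cells: Huh7 expressing luciferase under the NPC1 promoter, 1500/well. Seeded 2 h, compound added, incubated 24 h at 37 °C. Luciferase reagent, 10 min ambient, then luminescence.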
Rab9 promoter act: activators of Rab9 promoter | Huh7 Rab9 promoter-luciferase reporter, luminescence, 24 h | Potency, µM (series often up to 9.22 µM), for inactives: at the highest dose activation, negative = inhibition, most hits filed as activators | 320,000 tested, 2.8% active; also: % of control where 0% means no effect; nearly all actives have a fitted effect of over 60% in size
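Quantitative HTS format; Huh7 Rab9-luciferase reporter cells (1500/well) receive compound 2 h post-plating, incubate 24 h at 37 °C, then get luciferase reagent for 10 min before luminescence reading.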
Luc counter: counter-screen: inhibitors of Kinase-Glo firefly luciferase; Q27757; Kinase-Glo luciferase, ATP luminescence, 8 min; Potency, µM (doses to about 38.3 µM), for inactives: at the top dose activity change, negative = inhibition, actives largely listed as inhibitors; 200,000 tested, 0.28% active; also: % is scaled to controls: 0 for no effect and ±100 for the full control effect; nearly all actives have a fitted effect of over 60% in size
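Compounds were added to a substrate mix at pH 7.2 (50 mM imidazole, 10 uM ATP, within the enzyme's linear range), followed by Kinase-Glo detection reagent; luminescence was measured after 8 minutes at ambient temperature.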
The depositor's hits bear a star; [ ] = dose if it differs, or a comment. Calls follow the shape of the dose curve; as a rule, active = well fitted curve in the direction sought with a large enough effect; inconclusive = small, poorly fitted or top-dose-only effect, or another doubt; inactive = no such curve, though single readings can be large; an effect the other way counts as inactive or inconclusive. Potency is read from the fitted curve at half-maximal effect.

Screening CC1=C(C(=O)Nc2ccc(C(=O)NCCC(C)C)cc2)SCCO1 returned FLuc counter -3%, NPC1 promoter act -3% and Rab9 promoter act 1%.
Cc1oc(-c2ccc(Cl)cc2)nc1CSc1nc2ncccc2[nH]1 was read as FLuc counter -7%.
`Nc1cc(Cl)nc(N/N=C/c2c(O)ccc3ccccc23)n1` gave SMN2 splice up inconclusive, FLuc counter 2.7µM*, NPC1 promoter act inconclusive, Rab9 promoter act 2.5µM* and Luc counter -3%.
`CN=c1nc(-c2ccccc2)n(-c2ccccc2)s1` gave SMN2 splice up inconclusive, FLuc counter 15µM*, NPC1 promoter act -5%[46.1 µM], Rab9 promoter act -12%[46.1 µM] and Luc counter -12%.
COc1ccc(-c2csc(NNC3=NCCCCC3)n2)cc1 was read as SMN2 splice up -2%, FLuc counter inconclusive, NPC1 promoter act 0%, Rab9 promoter act 15% and Luc counter 1%.
`Cn1c(=O)c(=O)n(C)c2cc(S(=O)(=O)N3CCCC3C(=O)Nc3cccc(F)c3)ccc21` (stereo unspecified) gave SMN2 splice up 9% and FLuc counter 0%.
Screening CCc1ccc(NC(=O)C2CCN(S(=O)(=O)c3c(C)noc3/C=C\c3ccc(OC)cc3)CC2)cc1 returned SMN2 splice up 0% and FLuc counter 0%.
For COc1ccc(OCc2cc(C(=O)N(C)Cc3cnccn3)no2)c(Cl)c1 the results were FLuc counter inconclusive, NPC1 promoter act 26% and Rab9 promoter act inconclusive.
Screening Oc1ccc(/C=C/c2nc(-c3ccccc3O)n(-c3ccccc3)n2)c(O)c1 returned SMN2 splice up -6% and FLuc counter inconclusive.
CN1CCN(C(=O)c2ccc3c(c2)N(Cc2ccc(C(F)(F)F)cc2)C(=O)c2ccccc2S3)CC1 was read as SMN2 splice up 12% and FLuc counter -6%.
For Cc1ccc(-c2cc(C(=O)Oc3ccccc3)c3cc(C)ccc3n2)cc1 the results were SMN2 splice up 0% and FLuc counter 21µM*.
O=[N+]([O-])c1cc(-c2nc(-c3ccncc3)no2)cc([N+](=O)[O-])c1 was read as FLuc counter 3%, NPC1 promoter act 17%, Rab9 promoter act 26% and Luc counter 3%.
COc1ccc(-n2ncc3c(NC(C)C)ncnc32)cc1 was read as SMN2 splice up 2.8µM*, FLuc counter 1.3µM*, NPC1 promoter act 0.28µM*, Rab9 promoter act 0.32µM* and Luc counter -3%.
`COc1ccc(C)cc1NC(=O)c1cc2ccccn2n1` gave FLuc counter 21µM*.
For CCN(CC)c1ccc(/C=N/NC(=O)c2cnccn2)cc1 the results were SMN2 splice up 20µM*, FLuc counter 12µM*, NPC1 promoter act -9%, Rab9 promoter act inconclusive and Luc counter -4%.
`CCOc1ccccc1CNC(=O)c1cnc2sc(N3CCOCC3)nn2c1=O` gave FLuc counter -6%.
For CSc1nsc(SC)c1C(=O)NC(=O)Nc1cccnc1 the results were FLuc counter -1%, NPC1 promoter act -3% and Rab9 promoter act 0%.
`O=C(O)CCn1cnc2c(=S)nc[nH]c21` gave SMN2 splice up -11%[9.22 µM] and Luc counter -3%[7.66 µM].
O=C(O)CCn1ccc2cc(S(=O)(=O)N3CCCCC3)ccc21 was read as SMN2 splice up -28% and FLuc counter -20%.
For COC(=O)c1ccc(COc2ccccc2/C=N/NC(=O)c2cccnc2)cc1 the results were SMN2 splice up -5%, FLuc counter 21µM*, NPC1 promoter act -3%, Rab9 promoter act 0% and Luc counter -2%.
Screening Cn1c(NCc2ccccc2O)nc2ccccc21 returned SMN2 splice up inconclusive, FLuc counter 21µM*, NPC1 promoter act 4µM*, Rab9 promoter act 2.8µM* and Luc counter -3%.
For Cc1cc(OCc2cc(C(=O)NC(C)c3c(C)nn(C)c3C)no2)cc(C)c1Cl (stereo unspecified) the results were FLuc counter 6.7µM*, NPC1 promoter act 2.5µM* and Rab9 promoter act 2.2µM*.
Screening O=C(NC1CCCC1)c1ccccc1-c1nc2ccccc2[nH]1 returned SMN2 splice up 11µM*, FLuc counter 0%, NPC1 promoter act -1%, Rab9 promoter act 1% and Luc counter -6%.
`CCN1C(=O)/C(=C/c2ccc(N3CCCC3)cc2)NC1=S` gave SMN2 splice up -18%, FLuc counter 19µM*, NPC1 promoter act -3%, Rab9 promoter act 0% and Luc counter 0%.
Screening COc1ccccc1Oc1ccc2c(c1)C(=O)N(CC1CCCO1)C2=O (stereo unspecified) returned FLuc counter 19µM*, NPC1 promoter act 8% and Rab9 promoter act 28%.
`CCOC(=O)c1ccc(N2C(=O)c3n[nH]c(-c4ccco4)c3C2c2ccccc2OC)cc1` (stereo unspecified) gave SMN2 splice up -1% and FLuc counter -10%.
CC(=O)n1cc(/C=C2/N=C(c3ccccc3)OC2=O)c2ccccc21 was read as SMN2 splice up -2%, FLuc counter 5.4µM*, NPC1 promoter act -2%, Rab9 promoter act -1% and Luc counter 3%.
`COc1ccc(/C=C2/C(=O)ON=C2c2ccccc2)cc1OC` gave SMN2 splice up 7%, FLuc counter 11µM*, NPC1 promoter act -6%, Rab9 promoter act -8% and Luc counter -5%.
Screening CCc1ccc(NC(=O)Cn2c(=O)n(Cc3ccco3)c(=O)c3oc4ccccc4c32)cc1 returned FLuc counter -1%.
CC1CN(C(=O)CCC(=O)NCc2cccs2)c2cc(Cl)ccc2O1 (stereo unspecified) was read as FLuc counter 0%.
`COc1ccc(C(=O)Nc2cc(-c3nc4ncccc4o3)ccc2C)cc1Br` gave SMN2 splice up -6% and FLuc counter -12%.
CC(=O)Nc1ccc2c(c1)OCCO2 was read as SMN2 splice up -7%, FLuc counter 7%, NPC1 promoter act -7%, Rab9 promoter act 8% and Luc counter -2%.
Screening O=C(O)c1ccc(/C=N/Nc2ncc(Cl)cc2Cl)cc1 returned FLuc counter inconclusive, NPC1 promoter act 16% and Rab9 promoter act 26%.
O=C(NC(C(=O)c1ccccc1)N1CCCCCC1)c1ccco1 (stereo unspecified) was read as SMN2 splice up 10%, FLuc counter 3%, NPC1 promoter act 1%, Rab9 promoter act 2% and Luc counter 0%.
For CCc1nnc(NS(=O)(=O)c2ccc(N/C=C\C(=O)c3cccc(OC)c3)cc2)s1 the results were SMN2 splice up 3%, FLuc counter 17µM*, NPC1 promoter act 1%, Rab9 promoter act -7% and Luc counter 0%.
`CCOc1ccc(NC(=O)c2cnccn2)cc1` gave SMN2 splice up 2.5µM*, FLuc counter 5.4µM*, NPC1 promoter act 2µM*, Rab9 promoter act 1.3µM* and Luc counter -24%.
O=C1CCCc2nc(N3CCN(Cc4ccccc4)CC3)ncc21 was read as SMN2 splice up -28%, FLuc counter -2%, NPC1 promoter act -4%, Rab9 promoter act 0% and Luc counter 1%.
Screening CCOc1cnc(-c2ccc(OC)cc2)o1 returned SMN2 splice up inconclusive, FLuc counter 9.5µM*, NPC1 promoter act 2.5µM*, Rab9 promoter act inconclusive and Luc counter -2%.
